SMILES strings stand for the structures. “And” between values parts separate entries of the source, which are not always exact repeats. Equal values may be shown once. Among all 16,000 compounds or so, about 5,700 (36%) were called active. Another 24% or so got no clear call; they are omitted. The list shows a part of the results. A structure can be active in one record and inactive in another. Values without a mark were called inactive. Calls follow the shape of the dose curve; as a rule, active = well fitted curve in the direction sought with a large enough effect; inconclusive = small, poorly fitted or top-dose-only effect, or effect the other way; inactive = no such curve, though single readings can be large or run the other way.
% is scaled to controls: 0 for no effect and ±100 for the full control effect.

The target in the test is Cytochrome P450 1A2 (Homo sapiens) (UniProt P05177). Briefly: Cytochrome panel assay with activity outcomes. As to conditions: recombinant CYP, pro-luciferin dealkylation, luminescence, p450-cyp1a2; series mostly up to 57.1 µM; activity, negative = inhibition: at the top concentration.
Chain of Cytochrome P450 1A2 (Homo sapiens) (P05177 whole entry, looked up): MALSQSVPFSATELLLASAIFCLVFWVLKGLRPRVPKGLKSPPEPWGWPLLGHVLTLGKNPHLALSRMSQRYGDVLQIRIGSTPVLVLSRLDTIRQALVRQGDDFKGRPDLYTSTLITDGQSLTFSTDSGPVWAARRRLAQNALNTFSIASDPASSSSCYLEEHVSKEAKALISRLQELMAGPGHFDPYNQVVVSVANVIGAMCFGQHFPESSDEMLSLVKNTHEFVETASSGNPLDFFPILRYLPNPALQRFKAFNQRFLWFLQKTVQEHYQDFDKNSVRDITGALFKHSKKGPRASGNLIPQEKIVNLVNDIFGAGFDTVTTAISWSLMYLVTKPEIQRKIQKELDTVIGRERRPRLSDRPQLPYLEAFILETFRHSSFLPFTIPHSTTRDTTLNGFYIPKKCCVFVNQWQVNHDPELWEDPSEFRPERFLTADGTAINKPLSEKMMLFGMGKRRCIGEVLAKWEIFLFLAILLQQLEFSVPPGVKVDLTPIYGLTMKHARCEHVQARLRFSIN
In the case of `COCCNC(=O)c1onc(CSc2ccc(Cl)cc2)c1C(=O)O`, the “activity, negative = inhibition” value was -11.6%.

Regarding `CC(C)OC(=O)C1=C2SCC(=O)N2C(N)=C(C#N)C1`, the AC50 is 1.26 µM (active). As to `C#CCCCO/N=C1/[C@H]2O[C@@H]2[C@@H](O)[C@H]2[C@H]1CCn1c(=O)n([C@@H](CC)c3ccccc3)c(=O)n12`, the activity, negative = inhibition is -5% [at 11.4 µM].

In the case of `O=C(NCC1CCCO1)c1cc(-c2ccc(Cl)cc2Cl)on1` (stereo unspecified), the AC50 is 2.51 µM (active).

Regarding `COc1ccc(NC(=S)Nc2ncccc2C)c(OC)c1`, the AC50 was 1.12 µM (active). Take `CCc1cc2c(nc1CC)CCN(CC/C(C)=N/O[C@@H](C)CN1CCCc3nc(C)c(C)cc31)C2`: the activity, negative = inhibition is 5.54% [at 11.4 µM]. Same read-out and setting: the value for `O=C(CC1CCCCC1)N1CCC(c2nc(-c3ccc(S(=O)(=O)N4CCCC4)cc3)no2)CC1` was -1.32%. Regarding `Nc1nc(-c2cccs2)cs1`, the AC50 was 7.08 µM (active) and the activity, negative = inhibition is -30.1% [at 2.29 µM]. With `Cc1cc(C(=O)c2cnc(/N=C/N(C)C)s2)cc(C)c1O`, the AC50 is 12.6 µM (active). Turning to `C[N+](C)(C)c1cc2c(nn1)Nc1ccccc1S2`, the AC50 is 2 µM (active). As for `O=C(c1cc(-c2ccncc2)nc2ccccc12)N1CCN(c2ccc(N3CCOCC3)nn2)CC1`, the “activity, negative = inhibition” value was -29%. Turning to `Oc1cc(CN2COc3ccccc32)c(O)cc1CNC1CCCCC1`, the activity, negative = inhibition was -14.2% [at 11.4 µM].

Turning to `CC(C)n1nnnc1SCC(=O)c1ccc2c(c1)OCCO2`, the AC50 is 5.01 µM (active). As for `COCCCNC(=O)C1C2C=CC3(CN(Cc4ccc(C)cc4)C(=O)C13)O2` (stereo unspecified), the “activity, negative = inhibition” value is -1.32%. As to `Nc1ccc(S(=O)(=O)Nc2nccs2)cc1`, the AC50 result is “inactive”.

In the case of `COc1ccc(N(CC(=O)N/N=C/c2cccs2)S(=O)(=O)c2ccc(OC)c(OC)c2)cc1`, the “activity, negative = inhibition” value is 1.39%. As for `Cc1ccc(S(=O)(=O)NNc2ccccc2)cc1`, the AC50 is 2.82 µM (active). As for `CC(C)=CCC/C(C)=C/CO/N=C1/[C@H]2O[C@@H]2[C@@H](O)[C@H]2[C@H]1CCn1c(=O)n(-c3ccccc3)c(=O)n12`, the activity, negative = inhibition was 3.05% [at 11.4 µM]. As for `c1cc2c(cc1C(N1CCNCC1)N1CCNCC1)OCO2`, the activity, negative = inhibition was -3.03% [at 2.29 µM]. As for `Cc1nnc(-c2cccc(Br)c2)c2cn(-c3ccccc3Cl)nc12`, the AC50 was 1.58 µM (active). With `Cn1c(=O)c(-c2cccs2)nc2cncnc21`, the AC50 is 1.26 µM (active). On the same count and under the same terms, the value for `N#Cc1c(-n2ccnc2)cccc1-n1ccnc1` was 2.51 µM (active); that for `Cc1ccc(N=Nc2c(N)n(-c3ccccc3)[nH]c2=O)cc1` was 2.82 µM (active); that for `C=CCSC1=Nc2sccc2C2=NC(=O)CN12` was 1.78 µM (active).

Take `COc1ccc(O)c(/C=N/NC(=O)CSc2nnc(C)n2-c2ccccc2)c1`: the “activity, negative = inhibition” value was -4.22%.

For `COc1cc(/C=C\c2ccc(OC)cc2OC)cc(OC)c1`, the half-maximal activity concentration (AC50) is 0.794 µM (active).

Take `CO/N=C(\C)CCN1CCc2nc(-c3ccccc3)c(-c3ccccc3)cc2C1`: the activity, negative = inhibition was 7.31% [at 11.4 µM]. Same read-out and setting: next, `CCOC(=O)/C(C(N)=NCCCO)=C(/O)c1ccccc1`: -29.7%.

As to `S=C(Nc1ccc2cn[nH]c2c1)Nc1ccc2cn[nH]c2c1`, the AC50 was 0.126 µM (active). As to `O=C(O)/C=C1\NC(=O)c2ccccc21`, the “activity, negative = inhibition” value is 8.34%. Still for that read-out and setting: next, `O=C1C[C@@H](O)[C@@H](O)[C@H]2[C@@H]3C(=O)N(Cc4ccc5c(c4)OCO5)C(=O)[C@@H]3CC[C@H]12`: -14.6% [at 11.4 µM] and 4.43% [at 11.4 µM]. As to `COc1ccc(NC(=O)CSc2nnc(Cc3cccn3C)n2CCc2ccccc2)c(OC)c1`, the “activity, negative = inhibition” value is -35.8%.

With `Cc1ccc(S(=O)(=O)/C(C#N)=C/c2c(N3CC(C)OC(C)C3)nc3ccccn3c2=O)cc1` (stereo unspecified), the “activity, negative = inhibition” value was -4.89%. Take `O=C(/C=C/c1cccc([N+](=O)[O-])c1)NCCN1CCOCC1`: the “activity, negative = inhibition” value is 5.84%. Take `CC(C)(C)C(=O)N1CCC(O)(CS(=O)(=O)Cc2ccc(Cl)cc2)CC1`: the “activity, negative = inhibition” value was 3.39%. In the case of `O=c1onc2cnc3ccccc3n12`, the AC50 was 2.51 µM (active). `CCCNC1CCS(=O)(=O)C1` (stereo unspecified): the “activity, negative = inhibition” value was -7.33%. Take `Cc1cnc(CNc2ncnc3ccc(-c4ccccc4CN(C)C)cc23)cn1`: the “activity, negative = inhibition” value is -18.6%. On to `Cc1ccccc1C(=O)Nc1ccc(C(=O)NNC(=O)CCCOc2ccc(Cl)cc2Cl)cc1`, for which the “activity, negative = inhibition” value was -24.9%. Still for that read-out and setting: next, `COc1cc(C2C(C(=O)c3ccc(C)o3)=C(O)C(=O)N2CCc2ccccc2)ccc1O` (stereo unspecified): -18.9%. As to `CO/N=C(\C(=O)N[C@@H]1C(=O)N2C(C(=O)O)=C(COC(C)=O)CS[C@@H]12)c1csc(N)n1`, the “activity, negative = inhibition” value was -6.57%. As for `N#Cc1ccc(CN2CC[C@@]3(CCCN(C(=O)c4cc(C(F)(F)F)cc(C(F)(F)F)c4)C3)C2)cc1`, the AC50 was 25.1 µM (active).

Take `Cc1ccccc1-c1nccc(-n2ccnc2)n1`: the AC50 is 0.0794 µM (active). Take `CCOc1ccc(NC(=S)N(Cc2ccc(N(C)C)cc2)Cc2ccco2)cc1`: the AC50 was 1.26 µM (active). As to `CCc1nn(C)c(-c2n[nH]c(=S)n2N)c1Cl`, the “activity, negative = inhibition” value is -0.733%.

With `Cn1c(=O)c2cc(S(=O)(=O)NCCC(=O)Nc3ccc(Cl)cc3)ccc2n(C)c1=O`, the “activity, negative = inhibition” value was -4.77%. Regarding `COC(=O)N1CCC2(CCCN(C(=O)Nc3cccc(F)c3)C2)CC1`, the “activity, negative = inhibition” value was 14%. Same read-out and setting: the value for `CS(=O)(=O)N1CCC[C@@]2(CCN(Cc3nccs3)C2)C1` was 3.08%. Same read-out and setting: next, `CC(=O)OC[C@H]1O[C@@H](O/N=C2/[C@H]3O[C@@H]3[C@@H](O)[C@H]3[C@H]2CCn2c(=O)n(-c4ccccc4)c(=O)n23)[C@H](OC(C)=O)[C@@H](OC(C)=O)[C@@H]1OC(C)=O`: 1.98% [at 11.4 µM]. With `C[C@H](NC[C@H](O)CP(=O)(O)CC1CCCCC1)c1ccc(Cl)c(Cl)c1`, the AC50 is 39.8 µM (active). The same measure, in the same setting: next, `COc1cccc(OC)c1OCCNC[C@@H]1COc2ccccc2O1`: 12.6 µM (active) and 25.1 µM (active). `COc1ccc2oc(-c3ccc(C)c(NC(=O)c4ccc(N5CCOCC5)c([N+](=O)[O-])c4)c3)nc2c1`: the “activity, negative = inhibition” value was -27%. Same read-out and setting: the value for `Nc1nc(Cl)cc(NCCO)n1` was -22.6% [at 11.4 µM]. For `CCCCCCCCC(=O)NCc1cc(OC)c(O)cc1I`, the AC50 is 12.6 µM (active).

As for `COC(=O)c1sccc1NC(=O)CSc1ccc(Cl)cc1`, the AC50 is 14.1 µM (active). Same read-out and setting: the value for `C#CCCCCCCCCCCCCCCCC(=O)O` was 6.31 µM (active). For the compound `CN1CCN(c2ccc([N+](=O)[O-])cc2C(=O)N2CCOCC2)CC1`, the “activity, negative = inhibition” value is -4.87%. Turning to `C=CCNC(=O)c1onc(CSc2ccc(F)cc2)c1C(=O)O`, the “activity, negative = inhibition” value was -2.62%. Regarding `O=c1c(-c2cccs2)nc2cncnc2n1C1CC1`, the AC50 was 2.51 µM (active).

Turning to `CC(C)(C)CC(C)(C)c1cc(O)c(O)c(CN2CCCCC2)c1`, the “activity, negative = inhibition” value is -0.989% [at 11.4 µM]. `COC(=O)Cn1cc(/C=N/NC(=O)c2ccc(C#N)cc2F)c2ccccc21`: the AC50 is 3.55 µM (active). Regarding `CN1CCN(c2ncncc2-c2ccc(N(C)C)cc2)CC1`, the AC50 was 12.6 µM (active).

With `Cc1ccc(C(=O)N2CCN(c3ccc(C(F)(F)F)cn3)CC2)cc1`, the AC50 is 14.1 µM (active). The same measure, in the same setting: next, `COc1ccc(C(=O)N2CCC3(CCCN(C)C3)CC2)cc1`: “inactive”. For `CS(=O)(=O)Nc1cccc(-c2cc(NCc3ccccc3)ncn2)c1`, the AC50 is 12.6 µM (active). With `Cc1ccccc1OCC(O)Cn1c(NCc2ccccc2)nc2c1c(=O)[nH]c(=O)n2C` (stereo unspecified), the “activity, negative = inhibition” value was -29.3%. Consider `CCC(=O)c1ccc2c(c1)N(CCCN(C)C)c1ccccc1S2`, for which the AC50 was 0.631 µM (active). Regarding `[O-][n+]1c(CN2CCCCC2)nc2cccc3c2c1-c1ccccc1-3`, the AC50 is 1.58 µM (active). For the compound `CNC(=O)c1cc2c(cn1)[nH]c1ccccc12`, the AC50 is 0.0501 µM (active). `COc1ccccc1CNc1ncncc1-c1ccc(C(=O)N(C)C)cc1`: the AC50 is 12.6 µM (active). The same measure, in the same setting: the value for `O=C1c2cccc3cccc(c23)C(=O)N1CC1CCN(CC(O)COc2ccc3ccccc3c2)CC1` (stereo unspecified) was 0.562 µM (active). On to `Cn1c(=O)c2c(nc(N3CCN(c4ccccn4)CC3)n2Cc2ccccc2Cl)n(C)c1=O`, for which the “activity, negative = inhibition” value was -17%. With `CCOc1ccc(N2C(=O)/C(=C/c3cccs3)N(CC(=O)OC)C2=S)cc1`, the “activity, negative = inhibition” value is -12.2%. On the same count and under the same terms, the value for `COC(=O)C/C=C\[C@@H](C)[C@@H](/C=N\O[C@@H]1O[C@H](COC(C)=O)[C@H](OC(C)=O)[C@H](OC(C)=O)[C@H]1OC(C)=O)OC` was 8.95% [at 11.4 µM]. Consider `COCCn1c(=O)c(-c2cc(F)cc(F)c2)nc2cnc(Oc3cccc(Cl)c3)nc21`, for which the half-maximal activity concentration (AC50) was 5.01 µM (active). For `Cc1ccc(-c2cc(C(=O)NCc3ccco3)c3ccccc3n2)s1`, the AC50 was 6.31 µM (active). Consider `O=C(Cc1ccc(Cl)c(Cl)c1)OCCN1CCCC1`, for which the AC50 was 12.6 µM (active). Consider `CC(=O)Nc1ccc([N+](=O)[O-])cn1`, for which the concentration at half-maximal activity (AC50) is 17.8 µM (active). Same read-out and setting: next, `Cc1noc(C)c1-c1ccc2ncnc(NCc3ccccc3)c2c1`: 3.16 µM (active); `O=c1oc(-c2ccco2)nc2c1cnn2-c1ccccc1`: 2 µM (active); `COc1ccc(-n2c(=O)c(-c3cccs3)nc3cnc(N4CCNCC4)nc32)cc1`: 5.01 µM (active). The same measure, in the same setting: next, `O=S1(=O)C=C(Oc2ccc3ccccc3c2)c2ccccc21`: 1.26 µM (active); `O=C(NCCN1CCCCC1)c1ccc(I)cc1`: 25.1 µM (active).

`CC1(C)C2([N+](=O)[O-])CN3CC1([N+](=O)[O-])CN(C2)C3c1ccccc1` (stereo unspecified): the “activity, negative = inhibition” value was 15.2%.

With `COc1ccc(Oc2nc(C)cc(C)c2S(=O)(=O)c2ccc(C)cc2)cc1`, the “activity, negative = inhibition” value is -22.5%.

With `CCC/C=C(\CCC)C(NC(=O)OCC(C)C)c1ccc(C(=O)OC)cc1` (stereo unspecified), the AC50 is 15.8 µM (active).

With `O=C(NCC(c1cccnc1)N1CCOCC1)Nc1ccccc1` (stereo unspecified), the “activity, negative = inhibition” value is -22.3%. On the same count and under the same terms, next, `CC(C)SC(=N)N`: -17.7%; `O=C(Nc1cccc(F)c1)N1CCCC2(CCNCC2)C1`: -9.33%. `COc1ccc2cc(C(=O)Nc3ccc(F)cc3)sc(=O)c2c1OC`: the AC50 is 1.12 µM (active). Same read-out and setting: the value for `O=C(OCc1ccccc1)/C(=C/c1ccc(Cl)cc1)NC(=O)c1ccccc1Cl` was 0.891 µM (active).

As for `Cc1noc(C)c1-c1nccc(NC2CC2)n1`, the AC50 is 0.1 µM (active).

Take `CCn1c(SCc2ccc(C)cc2)nnc1-c1nn(-c2ccccc2)ccc1=O`: the “activity, negative = inhibition” value is -16.3%. For `Nc1nc(Cl)nc2c1ncn2[C@@H]1O[C@@H](COP(=O)(O)OP(=O)(O)OP(=O)(O)O)[C@@H](O)[C@H]1O`, the “activity, negative = inhibition” value was -0.464%. For `COC(=O)C/C=C1\c2ccccc2[C@H](OC)[C@H]1C`, the activity, negative = inhibition was -6.47% [at 11.4 µM]. On the same count and under the same terms, the value for `C[C@@](O)(CNS(=O)(=O)c1ccccc1)c1ccccc1` was -17.4% [at 11.4 µM]; that for `C/C(CCN1CCc2nc(-c3ccccc3)c(-c3ccccc3)cc2C1)=N\O[C@@H](C)CN1CCCCc2nc(C)c(C)cc21` was -10.7% [at 11.4 µM]. For the compound `COc1ccccc1N1CCN(CCN(C(=O)C2CCCCC2)c2ccccn2)CC1`, the “activity, negative = inhibition” value was -4.46%. On to `CC(=O)c1cc2c(cc1NC(=O)c1c(-c3ccccc3)noc1C)OCO2`, for which the AC50 was 2.24 µM (active).

Regarding `COc1ccccc1CN1CCCC2(CCN(C(=O)c3cnccn3)CC2)C1`, the “activity, negative = inhibition” value is -19.3%.

The values are drawn from PubChem BioAssay AID1851 (National Center for Advancing Translational Sciences (NCATS), 2009).
